# Screens (PubChem BioAssay)
# PLK1 PBD block – qHTS for Inhibitors of PLK1-PDB (polo-like kinase 1 - polo-box domain): Primary Screen | AID 720504, 2013 | Plk1 PBD binding of FITC phosphopeptide, fluorescence polarization | Serine/threonine-protein kinase PLK1 (Homo sapiens), P53350 | Potency, µM, for inactives: max response, negative = inhibition, usual class: inhibitors | 360,000 tested, 2.8% active; also: potency is read from the fitted curve at half-maximal effect; series mostly up to about 57 µM; % is scaled to controls: 0 for no effect and ±100 for the full control effect; nearly all actives have a fitted effect of over 65% in size
# Target sequence (P53350 whole entry, looked up, the tested form may be a part): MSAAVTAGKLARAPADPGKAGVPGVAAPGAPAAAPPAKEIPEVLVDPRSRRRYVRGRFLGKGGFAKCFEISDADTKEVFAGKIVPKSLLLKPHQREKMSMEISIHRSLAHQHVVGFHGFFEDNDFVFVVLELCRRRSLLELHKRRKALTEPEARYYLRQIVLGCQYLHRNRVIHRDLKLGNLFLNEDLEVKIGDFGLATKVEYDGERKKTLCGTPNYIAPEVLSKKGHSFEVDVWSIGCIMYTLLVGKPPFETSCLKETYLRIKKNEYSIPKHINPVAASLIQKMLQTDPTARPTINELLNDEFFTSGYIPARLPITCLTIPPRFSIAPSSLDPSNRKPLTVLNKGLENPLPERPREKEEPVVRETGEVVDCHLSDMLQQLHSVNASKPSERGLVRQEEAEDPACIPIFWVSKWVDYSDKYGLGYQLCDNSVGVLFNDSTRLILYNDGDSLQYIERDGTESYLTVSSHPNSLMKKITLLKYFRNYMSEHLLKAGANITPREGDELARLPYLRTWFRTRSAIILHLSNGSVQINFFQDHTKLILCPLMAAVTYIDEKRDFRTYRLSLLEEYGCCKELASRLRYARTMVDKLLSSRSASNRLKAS
# Sfp inh – qHTS Assay for Inhibitors of Bacillus subtilis Sfp phosphopantetheinyl transferase (PPTase); 4'-phosphopantetheinyl transferase ffp (Bacillus subtilis), Q9F4F7; Biochemical Sfp PPTase activity, qHTS; Potency, µM, inactives show largest response in the series, negative = inhibition, most hits filed as inhibitors; 310,000 tested, 3.5% active; AID 1490, 2009;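 also: the enzyme is Sfp with the accession as filed and its product quenches rhodamine fluorescence; potency is read from the fitted curve at half-maximal effect; 0% = enzyme reaction without inhibitor and -100% = no enzyme wells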
#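 With Hepes-Na pH 7.6 buffer containing 10 mM MgCl2, Sfp (15 nM) modified BHQ-2-YbbR (12.5 uM) using rhodamine-CoA (5 uM). Two reads 30 minutes apart at 525/598 nm yielded each well's rate.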
# G9a block – qHTS Assay for Inhibitors of Histone Lysine Methyltransferase G9a | 350,000 tested, 8.8% active | G9a H3K9 monomethylation, AlphaScreen, 2 h | Potency, µM (titrated, usually from 102 µM), inactives show top-dose activity, negative = inhibition, usual class: inhibitors | Histone-lysine N-methyltransferase EHMT2 (Homo sapiens), Q96KQ7 | AID 504332, 2011; also: potency is read from the fitted curve at half-maximal effect; % is scaled to controls: 0 for no effect and ±100 for the full control effect; nearly all actives have a fitted effect of over 75% in size
#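 Quantitative HTS format: methyltransferase activity on a biotin-tagged H3K9 peptide is measured by AlphaScreen, using a rabbit anti-monomethyl-H3K9 antibody with streptavidin donor and anti-IgG acceptor beads. Final levels are 20 nM enzyme, 500 nM peptide, 20 uM SAM; 2 h RT.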
# Mm-Cpn inhibitor – Inhibitors of TCP-1 ring complex (TRiC) of Methanococcus maripaludis (MmCpn): qHTS. AID 504842, 2011. 330,000 tested, 0.031% active. Potency, µM (highest dose often 76.9 µM), without a hit: at the top dose activity, negative = inhibition, usual class: inhibitors. purified Mm-Cpn ATPase, ADP Transcreener TR-FRET. Chaperonin Mm-Cpn (Methanococcus maripaludis); also: potency is read from the fitted curve at half-maximal effect; % is scaled to controls: 0 for no effect and ±100 for the full control effect; nearly all actives have a fitted effect of over 80% in size
#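 25 nM Mm-CPN + cpd, 10 min 37°C; + 10 uM ATP, 30 min 37°C; buffer 30 mM Tris pH 7.4, 100 mM KCl, 5 mM MgCl2, 1 mM DTT; Transcreener ADP HTRF detection 30 min RT.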
# VDR inh – Inhibitors of the vitamin D receptor (VDR): qHTS. AID 504847, 2011. Vitamin D3 receptor (Homo sapiens), P11473. VDR-SRC2-3 peptide fluorescence polarization, 2 h. Potency, µM, for inactives: max response, negative = inhibition, hits mostly inhibitors. 400,000 tested, 0.93% active; also: potency is read from the fitted curve at half-maximal effect; % is scaled to controls: 0 for no effect and ±100 for the full control effect
#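 Reagent solutions, kept cold and dark, are dispensed first; compounds are then pinned in at 23 nl, plates briefly spun, and incubated 2 h at ambient temperature. Inhibition of VDR–SRC2-3 peptide binding is read by fluorescence polarization.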
# CCT modulator – High-Throughput Screening for Modulators of Cytosolic Chaperonin Activity; purified chaperonin ATPase assay, HTRF ADP detection, 30 min; activity change, % (concentration not given with the values), hits read low; 360,000 tested, 0.3% active; AID 651819, 2012; in the data active = activity change below about -30%; also: % is scaled to controls: 0 for no effect and ±100 for the full control effect
#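 TRiC (40 or 20 nM final, by batch activity) in 30 mM Tris pH 7.4, 100 mM KCl, 5 mM MgCl2, 1 mM DTT was treated with compound at 76 uM single dose, then 10 uM ATP, 30 min at 37 °C. ADP was read by HTRF Transcreener.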
# VDR inh confirm – qHTS for Inhibitors of the vitamin D receptor (VDR): Hit Validation in Primary Screen. AID 602199, 2012. shares compounds with VDR inh. 840 tested, 89% active. Potency, µM, most hits filed as inhibitors. VDR-coactivator inhibition assay, qHTS confirmation; also: potency is read from the fitted curve at half-maximal effect
# VDR FP – qHTS for Inhibitors of the vitamin D receptor (VDR): Hit Validation using a Fluorescein Assay | Potency, µM (series often up to 57.1 µM), for inactives: at the top dose activity change, negative = inhibition, actives largely listed as inhibitors | VDR-coactivator binding, fluorescein fluorescence polarization | shares compounds with VDR inh | AID 602200, 2012 | 840 tested, 48% active; also: potency is read from the fitted curve at half-maximal effect
# VDR bla reporter – qHTS for Inhibitors of the vitamin D receptor (VDR): Hit Validation using a Beta-Lactamase Assay; 840 tested, 23% active; shares compounds with VDR inh; VDR beta-lactamase reporter cells, FRET ratio; cells co-treated with VDR agonist LG190178; Potency, µM (series often up to 46.1 µM), for the others: top-dose activity change, negative = inhibition, usual class: inhibitors; also: potency is read from the fitted curve at half-maximal effect; % is scaled to controls: 0 for no effect and ±100 for the full control effect
# VDR cytotox – qHTS for Inhibitors of the vitamin D receptor (VDR): Hit Validation using a Cytotoxicity Assay; shares compounds with VDR inh; Potency, µM (top dose mostly 48.3 µM), without a hit: top-dose activity change, negative = cytotoxicity, actives largely listed as cytotoxic; AID 602204, 2012; cytotoxicity counter-screen, cell viability, qHTS; 840 tested, 18% active;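 also: potency is read from the fitted curve at half-maximal effect; plate controls were DMSO for no effect and high-concentration cycloheximide for full effect; nearly all actives have a fitted effect of over 75% in size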
# Numbers without * were called inactive; ? = inconclusive; nt = no result given; [ ] = dose if it differs, or a comment. The list is not random: actives were taken first. Their share in the collection is about 10%. Unless noted, calls follow the shape of the dose curve; as a rule, active = well fitted curve in the direction sought with a large enough effect; inconclusive = small, poorly fitted or top-dose-only effect, or another doubt; inactive = no such curve, though single readings can be large; an effect the other way counts as inactive or inconclusive.
SMILES,PLK1 PBD block,Sfp inh,G9a block,Mm-Cpn inhibitor,VDR inh,CCT modulator,VDR inh confirm,VDR FP,VDR bla reporter,VDR cytotox
c1ccc(CCc2nn3c(Cc4ccccc4)nnc3s2)cc1,11µM*,22µM*,?,1%,79µM*,-3,28*,25µM*,-5%,?
CC1=NN(c2ccccc2)C(=O)/C1=C/c1ccc(Cl)cc1,1.9µM*,-23%,40µM*,-6%,79µM*,-4,15*,?,5%,9%
COc1ccc(C2=CC(=O)N(Nc3ccccc3)C2=O)cc1,-25%,-4%,?,0%,?,0,3.2*,3.5µM*,-7%,13%
Cc1[nH]n(-c2ncc(-c3ccccc3)s2)c(=O)c1C(c1ccc(Cl)cc1)C(C#N)C#N (stereo not given),3.8µM*,?,?,-3%,35µM*,0,6.7*,?,20%,-5%
O=C(O)CSc1cc(NS(=O)(=O)c2ccc(Br)cc2)c2ccccc2c1O,4.7µM*,40µM*,1.8µM*,?,16µM*,0,4.2*,18µM*,-28%,?
O=C(Nc1cc(S(=O)(=O)N2CCOCC2)ccc1N1CCCC1)c1ccc2c(c1)S(=O)(=O)c1ccccc1C2=O,4.7µM*,10µM*,nt,-6%,45µM*,-3,8.4*,3.5µM*,27%,-5%
CCOC(=O)CSC1=NC(=O)/C(=C\c2ccc(OC(C)=O)cc2)S1,2.1µM*,?,40µM*,0%,20µM*,-1,13*,?,?,?
CCOC(=O)c1sc(=S)n(-c2ccccc2)c1NC(C)=O,?,24%,?,0%,?,-2,nt,nt,nt,nt
CCOc1cc(/C=C2/C(=O)ON=C2C)cc(Br)c1O,5%,-28%,45µM*,1%,56µM*,-1,9.5*,233%,33%,11%
CS(=O)(=O)c1sc(C#N)c2c1C(=O)CC(c1ccccc1)C2 (stereo not given),5.3µM*,?,25µM*,-24%,14µM*,-1,8.4*,?,15µM*,3.7µM*
Cc1ccc(C(=O)N2CCN(Cc3ccc4c(c3)OCO4)CC2)o1,1%,7%,7%[59 µM],1%,-2%,-1,nt,nt,nt,nt
Cc1nc2ccn(Cc3cccs3)c(=O)c2cc1C(=O)Nc1ccccc1,nt,nt,-7%[59 µM],nt,0%,nt,nt,nt,nt,nt
Cc1ccc(NC(=O)CSc2nc3c(oc4ccccc43)c(=O)n2Cc2ccco2)cc1F,nt,nt,2%[59 µM],nt,2%,nt,nt,nt,nt,nt
Cc1c(Cc2ccc3c(c2)OCO3)sc(NC(=O)c2cccc3ccccc23)c1C(N)=O,6µM*,35µM*,7.1µM*,-3%,?,-1,10*,14µM*,?,-26%
COc1ccccc1CNC(=O)C(=O)NCC(c1cccs1)S(=O)(=O)c1ccc(F)cc1 (stereo not given),nt,nt,5%[59 µM],nt,4%,nt,nt,nt,nt,nt
Cc1ccc(-c2nnc(Nc3ccc(O)cc3)c3ccccc23)cc1S(=O)(=O)NCC1CCCO1 (stereo not given),nt,nt,-3%[59 µM],nt,12%,nt,nt,nt,nt,nt
CCOC(=O)/C(C#N)=C1/C(=O)N(Cc2ccccc2)c2ccccc21,3.8µM*,45µM*,25µM*,-2%,28µM*,0,3.4*,?,20%,25%
COc1ccc(NS(=O)(=O)c2cc3[nH]c(=O)c(=O)[nH]c3cc2C)cc1OC,nt,nt,-26%[59 µM],nt,14%,nt,nt,nt,nt,nt
COc1ccc(NCc2cc3cc(OC)ccc3[nH]c2=O)cc1,-12%,-3%,?,-4%,-18%,1,nt,nt,nt,nt
C=CC1=C[C@@H](O)C2OC2C12OCCCO2 (stereo not given in full),nt,1%,nt,nt,nt,nt,nt,nt,nt,nt
O=C(O)c1ccc(C=C(c2nc3ccccc3s2)c2nc3ccccc3s2)cc1,30µM*,-3%,?,1%,?,-3,13*,16µM*,23µM*,-25%
Cc1ccc(NC(=O)c2nc(S(=O)(=O)Cc3ccccc3)ncc2Cl)cc1,?,?,?,0%,25µM*,1,19*,?,?,?
C#CCOc1ccc(/C=C2/C(=O)ON=C2C)cc1Br,1.7µM*,56µM*,35µM*,0%,40µM*,2,11*,?,?,-15%
COCc1nc2ccccc2n1Cc1ccc(C(C)(C)C)cc1,nt,nt,6%[59 µM],nt,6%,nt,nt,nt,nt,nt
NC(=O)Cn1c(=O)n(CCCCCC(=O)NCc2ccccc2)c(=O)c2sccc21,nt,nt,4%[59 µM],nt,10%,nt,nt,nt,nt,nt
COC(=O)c1ccc(C(NC(=O)c2ccco2)[C@]2(C)C[C@H]2C2CCCCC2)cc1 (stereo not given in full),nt,10%,nt,nt,nt,nt,nt,nt,nt,nt
CCCOC(=O)c1c(-c2ccccc2)c(-c2ccccc2)nn(C)c1=O,nt,nt,?,nt,2%,nt,nt,nt,nt,nt
Cc1ccc(S(=O)(=O)CCC(=O)c2cccc([N+](=O)[O-])c2)cc1,3.8µM*,22µM*,1.4µM*,-7%,16µM*,-11,3.5*,3.2µM*,?,?
O=C(/C=C/c1ccccc1F)c1cccc([N+](=O)[O-])c1,?,2.8µM*,28µM*,-7%,13µM*,0,2.5*,1.6µM*,26µM*,0%
